In the library only some 6.5% were active in any assay of this set; here they are far more common.
HCMV inh: human cytomegalovirus inhibition. HFF cells, HCMV-luciferase reporter, 72 h; stronger effect = lower value. activity change, negative = inhibition, % at 57.5 µM. actives 4.5% (n = 410,000). AID 1259415; in the data active = activity change below about -60%; inconclusive = no clear call, values can overlap the other calls; inactive = above about -39%
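Two-dose cell screen: HFF monolayers treated with compounds and infected with luciferase-expressing HCMV at 1 PFU/cell, 72 h at 37C, then lysed for luciferase measurement.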
VACV mCherry inh: vaccinia inhibition (mCherry reporter); Vaccinia virus mCherry reporter infection, fluorescence; Potency, µM (titrated, usually from 36.5 µM), without a hit: top-dose activity change, negative = inhibition, hits mostly inhibitors; actives 0.63% (n = 310,000); calls by dose curve; tested in A549 cells; note: potency is the fitted concentration of half-maximal effect; nearly all actives have a fitted effect of over 35% in size
LASV entry inh: Lassa virus entry inhibition; Lassa virus pseudotype entry inhibition, cell reporter; Potency, µM (series often up to 37.9 µM), without a hit: at the highest dose activity change, negative = inhibition, actives largely listed as inhibitors; actives 1.2% (n = 300,000); AID 540256; calls by dose curve; tested in HEK293 cells; note: potency is the fitted concentration of half-maximal effect; nearly all actives have a fitted effect of over 50% in size
Vaccinia Venus: vaccinia inhibition (Venus reporter). Vaccinia virus Venus reporter expression, fluorescence. Potency, µM (top dose mostly 36.5 µM), without a hit: top-dose activity change, negative = inhibition, usual class: inhibitors. actives 0.46% (n = 330,000); calls by dose curve; tested in A549 cells; note: potency is the fitted concentration of half-maximal effect; nearly all actives have a fitted effect of over 30% in size
Marburg entry inh: Marburg virus entry inhibition; Potency, µM (titrated, usually from 37.8 µM), without a hit: top-dose activity change, negative = inhibition, most hits filed as inhibitors; AID 540276; actives 1.8% (n = 300,000); Marburg virus pseudotyped entry inhibition, cell reporter; calls by dose curve; tested in HEK293 cells; note: potency is the fitted concentration of half-maximal effect
FMDV inh: blocks foot and mouth disease virus; FMDV antiviral cell-based qHTS; Potency, µM (titrated, usually from 57.9 µM), for inactives: at the highest dose activity change, negative = inhibition, hits mostly inhibitors; actives 1.2% (n = 410,000); AID 1159524; calls by dose curve; tested in HEK293T cells; note: read-out not given here; potency is the fitted concentration of half-maximal effect; nearly all actives have a fitted effect of over 45% in size
Numbers without * were called inactive; i = inactive; ? = inconclusive; . = no result given; ! = a repeat was not active; [ ] = dose if it differs, or a comment. % is set by controls: 0 for no effect and ±100 for the full control effect.

SMILES	HCMV inh	VACV mCherry inh	LASV entry inh	Vaccinia Venus	Marburg entry inh	FMDV inh
COCCNCC(=O)Nc1ccccc1Sc1ccccc1	16	.	-14%	.	-10%	-27%
CCOC(=O)Cc1csc(NS(=O)(=O)c2ccc([N+](=O)[O-])cc2)n1	0	i	-5%	-5%	-15%	-5%
Cc1cc(C)n2nc(SCC(=O)Nc3ccccc3)nc2n1	-63*!	-4%	-2%[46.1 µM]	-13%	?	-10%
Cc1cccc(C(=O)N2CCc3cc(CNS(=O)(=O)c4cccs4)ccc32)c1	-62*	-22%	?	-28%	.	?
COC(=O)[C@]1(C)N[C@H](CN(C)C(=O)c2ccccc2)[C@@H]2C(=O)N(C)C(=O)[C@@H]21	8	i	.	-8%	.	-11%
COC(=O)c1cc(=O)n(Cc2ccc3c(c2)OCO3)c(=Nc2ccc(F)c(Cl)c2)s1	33	14%	.	7%	1%	?
CCOC(=O)C1=C(O)/C(=C/c2cn(CC(=O)N3CCCC3)c3ccccc23)SC1=Nc1ccccc1	.	-12%	-10%	19%	?	8.9µM*
